Reference: ChEMBL document CHEMBL3988442, “University of Dundee, Small-Polar-MMV Screening Library” (2021)
For some assays here: Results with a measured potency or affinity are listed apart.

How the values were obtained:
Parameters in all cases: scale not given: direction of the effect not stated beside the values
[1] = molecular target: Protein translocase subunit SecA (Escherichia coli (strain K12)) (UniProt P10408); assay: Assay to Identify E. coli SecA ATPase Inhibitors; type: functional; conditions: 30 µM
Protein translocase subunit SecA (Escherichia coli (strain K12)), sequence (P10408 whole entry): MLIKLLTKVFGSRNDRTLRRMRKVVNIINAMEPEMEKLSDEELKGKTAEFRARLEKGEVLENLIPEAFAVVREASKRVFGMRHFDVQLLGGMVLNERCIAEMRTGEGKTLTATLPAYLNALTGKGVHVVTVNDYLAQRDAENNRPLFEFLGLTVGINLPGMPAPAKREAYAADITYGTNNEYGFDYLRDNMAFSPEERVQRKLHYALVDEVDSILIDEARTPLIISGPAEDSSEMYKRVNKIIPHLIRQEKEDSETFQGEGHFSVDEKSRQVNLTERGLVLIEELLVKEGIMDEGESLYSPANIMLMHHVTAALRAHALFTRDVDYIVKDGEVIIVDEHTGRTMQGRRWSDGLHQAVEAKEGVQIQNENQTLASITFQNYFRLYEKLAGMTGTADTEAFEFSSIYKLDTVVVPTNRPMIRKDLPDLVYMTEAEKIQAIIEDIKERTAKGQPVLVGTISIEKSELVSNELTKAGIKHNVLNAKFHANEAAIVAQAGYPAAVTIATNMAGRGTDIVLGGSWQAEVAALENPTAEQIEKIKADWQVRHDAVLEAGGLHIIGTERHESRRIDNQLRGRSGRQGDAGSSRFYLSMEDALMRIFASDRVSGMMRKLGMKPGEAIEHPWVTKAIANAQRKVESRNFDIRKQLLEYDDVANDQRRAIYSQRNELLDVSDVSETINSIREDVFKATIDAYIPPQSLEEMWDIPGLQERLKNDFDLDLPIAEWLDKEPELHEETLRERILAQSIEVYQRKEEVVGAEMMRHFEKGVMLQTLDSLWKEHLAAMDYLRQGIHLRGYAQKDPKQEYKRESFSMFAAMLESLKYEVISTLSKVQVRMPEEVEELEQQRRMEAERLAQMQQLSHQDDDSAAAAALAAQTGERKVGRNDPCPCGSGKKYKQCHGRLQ

[2] = molecular target: T1, Ubiquitin-activating enzyme e1, putative (Leishmania donovani (strain BPK282A1)) (UniProt E9BSI1); assay: Leishmania donovani Ubiquitin Activating Enzyme (LdE1); type: functional; conditions: 30 µM
T1 sequence (whole entry): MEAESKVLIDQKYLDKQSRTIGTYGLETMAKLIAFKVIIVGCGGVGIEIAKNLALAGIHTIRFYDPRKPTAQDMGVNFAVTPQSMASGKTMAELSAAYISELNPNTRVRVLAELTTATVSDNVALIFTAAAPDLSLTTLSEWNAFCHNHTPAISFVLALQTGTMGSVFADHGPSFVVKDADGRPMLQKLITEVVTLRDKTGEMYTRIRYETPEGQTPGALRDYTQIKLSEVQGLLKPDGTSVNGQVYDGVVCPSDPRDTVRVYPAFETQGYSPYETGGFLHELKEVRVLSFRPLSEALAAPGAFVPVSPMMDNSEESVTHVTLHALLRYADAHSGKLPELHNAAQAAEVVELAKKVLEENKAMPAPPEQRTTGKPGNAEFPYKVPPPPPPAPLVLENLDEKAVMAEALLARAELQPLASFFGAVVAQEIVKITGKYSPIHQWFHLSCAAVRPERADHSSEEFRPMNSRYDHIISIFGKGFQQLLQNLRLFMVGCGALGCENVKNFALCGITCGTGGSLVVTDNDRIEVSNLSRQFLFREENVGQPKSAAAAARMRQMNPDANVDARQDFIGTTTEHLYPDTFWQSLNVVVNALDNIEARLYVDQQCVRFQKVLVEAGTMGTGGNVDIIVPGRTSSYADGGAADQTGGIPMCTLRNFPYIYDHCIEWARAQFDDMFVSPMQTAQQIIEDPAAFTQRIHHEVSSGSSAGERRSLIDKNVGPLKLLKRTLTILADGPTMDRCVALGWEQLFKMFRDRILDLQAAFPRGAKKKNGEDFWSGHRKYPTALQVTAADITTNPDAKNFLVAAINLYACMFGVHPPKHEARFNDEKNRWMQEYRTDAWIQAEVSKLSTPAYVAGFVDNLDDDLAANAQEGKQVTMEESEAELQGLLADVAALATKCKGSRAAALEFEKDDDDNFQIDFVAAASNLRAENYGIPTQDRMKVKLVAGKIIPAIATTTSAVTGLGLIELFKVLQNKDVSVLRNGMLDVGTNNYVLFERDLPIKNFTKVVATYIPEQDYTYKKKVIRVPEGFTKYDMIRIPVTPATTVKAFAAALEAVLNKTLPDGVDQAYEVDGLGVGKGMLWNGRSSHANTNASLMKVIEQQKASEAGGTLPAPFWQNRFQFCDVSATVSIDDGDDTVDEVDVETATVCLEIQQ

[3] = molecular target: AMP-activated protein kinase, AMPK (Homo sapiens) (UniProt P54646+O43741+P54619+Q9UGJ0+Q9Y478+Q13131+Q9UGI9); assay: AMP-dependent Kinase enzyme assay. An in vitro enzyme assay that detects ADP turnover that is directly proportional to AMPK activity. This uses naive AMPK that is activated during the assay with MK-8722; type: functional; conditions: 30 µM
[4] = molecular target: Sialic acid-binding Ig-like lectin 9 (Homo sapiens) (UniProt Q9Y336); assay: Hs-Siglec9 ALPHAscreen SOP 20170721; conditions: 10 µM
Sialic acid-binding Ig-like lectin 9 (Homo sapiens), sequence (Q9Y336 whole entry): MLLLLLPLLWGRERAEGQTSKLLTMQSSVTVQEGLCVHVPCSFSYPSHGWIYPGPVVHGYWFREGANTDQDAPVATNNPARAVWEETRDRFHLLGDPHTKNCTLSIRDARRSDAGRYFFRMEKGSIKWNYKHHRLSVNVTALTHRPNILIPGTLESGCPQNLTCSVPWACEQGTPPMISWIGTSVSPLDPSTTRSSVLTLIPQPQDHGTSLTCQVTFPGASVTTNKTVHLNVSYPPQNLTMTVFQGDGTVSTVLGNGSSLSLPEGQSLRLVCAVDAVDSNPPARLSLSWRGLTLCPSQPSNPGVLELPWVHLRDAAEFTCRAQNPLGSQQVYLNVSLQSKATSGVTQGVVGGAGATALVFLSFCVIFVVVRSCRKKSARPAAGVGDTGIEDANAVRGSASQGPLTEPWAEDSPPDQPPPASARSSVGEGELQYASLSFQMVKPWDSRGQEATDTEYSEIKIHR

Trypanosoma cruzi = assay: Trypanosoma cruzi phosphomannomutase and mannose-1-phosphate guanylyltransferase assay; type: functional; conditions: 10 µM
[5] = molecular target: T2, Arginase-2, mitochondrial (Homo sapiens) (UniProt P78540); assay: in vitro enzyme assay to detect the production of urea directly proportional to the activity of Arginase II; type: functional; conditions: 33.3 µM; note: in the data most compounds retested in dose-response had high values
T2 sequence (whole entry): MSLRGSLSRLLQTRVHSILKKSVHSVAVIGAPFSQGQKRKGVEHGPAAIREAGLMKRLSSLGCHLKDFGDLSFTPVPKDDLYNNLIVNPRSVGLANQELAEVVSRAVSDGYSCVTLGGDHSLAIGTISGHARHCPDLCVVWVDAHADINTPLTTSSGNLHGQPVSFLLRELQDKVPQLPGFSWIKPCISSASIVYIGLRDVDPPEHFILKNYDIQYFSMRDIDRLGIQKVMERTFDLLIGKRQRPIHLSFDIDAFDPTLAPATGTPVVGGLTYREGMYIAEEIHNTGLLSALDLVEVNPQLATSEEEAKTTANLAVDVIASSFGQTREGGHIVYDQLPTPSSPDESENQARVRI

[6] = molecular target: T3, Proteasome subunit beta (Trypanosoma cruzi) (UniProt O96673); assay: Trypanosoma cruzi proteasome chymotrypsin-like activity (TcProtChymo) assay.; note: in the data most compounds retested in dose-response had high values; type: functional; conditions: 9.37 µM
T3 sequence (whole entry): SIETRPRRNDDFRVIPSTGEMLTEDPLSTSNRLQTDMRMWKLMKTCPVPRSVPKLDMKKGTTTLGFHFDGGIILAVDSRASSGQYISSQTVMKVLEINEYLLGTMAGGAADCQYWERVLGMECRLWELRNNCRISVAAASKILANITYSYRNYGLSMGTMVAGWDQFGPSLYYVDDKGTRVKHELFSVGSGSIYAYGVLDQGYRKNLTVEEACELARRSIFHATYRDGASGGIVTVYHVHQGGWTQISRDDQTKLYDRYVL

Homo sapiens = species: Homo sapiens; assay: To identify inhibition of the IFN signalling (Jak-Stat) pathway via expression of an eGFP reporter gene under the control of an IFN-stimulated response element (ISRE) containing MxA promoter.; type: functional; conditions: 30 µM
[7] = molecular target: T4, Tyrosyl-tRNA synthetase, putative (Trypanosoma cruzi (strain CL Brener)) (UniProt Q4DSP6); assay: Trypanosoma cruzi tyrosyl tRNA synthetase (TcYRS) _High Tyrosine SOP; type: functional; conditions: 30 µM; note: in the data most compounds retested in dose-response had high values
T4 sequence (whole entry): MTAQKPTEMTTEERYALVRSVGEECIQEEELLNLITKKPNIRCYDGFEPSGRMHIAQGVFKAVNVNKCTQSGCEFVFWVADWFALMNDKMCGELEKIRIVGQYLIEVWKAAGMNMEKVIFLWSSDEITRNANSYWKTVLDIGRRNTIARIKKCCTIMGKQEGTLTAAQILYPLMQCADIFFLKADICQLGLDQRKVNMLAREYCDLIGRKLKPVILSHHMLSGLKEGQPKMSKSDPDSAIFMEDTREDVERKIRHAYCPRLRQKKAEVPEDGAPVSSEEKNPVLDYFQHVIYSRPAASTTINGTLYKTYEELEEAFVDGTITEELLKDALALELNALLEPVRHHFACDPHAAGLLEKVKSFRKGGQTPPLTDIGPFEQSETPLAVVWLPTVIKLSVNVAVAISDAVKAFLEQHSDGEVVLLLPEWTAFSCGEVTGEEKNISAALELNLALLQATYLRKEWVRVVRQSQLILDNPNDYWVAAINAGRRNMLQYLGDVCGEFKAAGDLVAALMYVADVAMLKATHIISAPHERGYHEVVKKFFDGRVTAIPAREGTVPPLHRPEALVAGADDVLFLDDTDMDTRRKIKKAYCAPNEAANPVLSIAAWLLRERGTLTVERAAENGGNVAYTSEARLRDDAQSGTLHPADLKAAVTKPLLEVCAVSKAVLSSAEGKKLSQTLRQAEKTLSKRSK

[8] = molecular target: T4, Tyrosyl-tRNA synthetase, putative (Trypanosoma cruzi (strain CL Brener)); assay: Trypanosoma cruzi tyrosyl tRNA synthetase (TcYRS) SOP; type: functional; conditions: 30 µM
[9] = molecular target: Chromo domain-containing protein 1 (Saccharomyces cerevisiae (strain ATCC 204508 / S288c) (Baker's yeast)) (UniProt P32657); assay: ScCHD-1 Enzyme Inhibition Assay; type: functional; conditions: 30 µM; note: in the data most compounds retested in dose-response had high values
Chromo domain-containing protein 1 (Saccharomyces cerevisiae (strain ATCC 204508 / S288c) (Baker's yeast)), sequence (P32657 whole entry, the tested form may be a part): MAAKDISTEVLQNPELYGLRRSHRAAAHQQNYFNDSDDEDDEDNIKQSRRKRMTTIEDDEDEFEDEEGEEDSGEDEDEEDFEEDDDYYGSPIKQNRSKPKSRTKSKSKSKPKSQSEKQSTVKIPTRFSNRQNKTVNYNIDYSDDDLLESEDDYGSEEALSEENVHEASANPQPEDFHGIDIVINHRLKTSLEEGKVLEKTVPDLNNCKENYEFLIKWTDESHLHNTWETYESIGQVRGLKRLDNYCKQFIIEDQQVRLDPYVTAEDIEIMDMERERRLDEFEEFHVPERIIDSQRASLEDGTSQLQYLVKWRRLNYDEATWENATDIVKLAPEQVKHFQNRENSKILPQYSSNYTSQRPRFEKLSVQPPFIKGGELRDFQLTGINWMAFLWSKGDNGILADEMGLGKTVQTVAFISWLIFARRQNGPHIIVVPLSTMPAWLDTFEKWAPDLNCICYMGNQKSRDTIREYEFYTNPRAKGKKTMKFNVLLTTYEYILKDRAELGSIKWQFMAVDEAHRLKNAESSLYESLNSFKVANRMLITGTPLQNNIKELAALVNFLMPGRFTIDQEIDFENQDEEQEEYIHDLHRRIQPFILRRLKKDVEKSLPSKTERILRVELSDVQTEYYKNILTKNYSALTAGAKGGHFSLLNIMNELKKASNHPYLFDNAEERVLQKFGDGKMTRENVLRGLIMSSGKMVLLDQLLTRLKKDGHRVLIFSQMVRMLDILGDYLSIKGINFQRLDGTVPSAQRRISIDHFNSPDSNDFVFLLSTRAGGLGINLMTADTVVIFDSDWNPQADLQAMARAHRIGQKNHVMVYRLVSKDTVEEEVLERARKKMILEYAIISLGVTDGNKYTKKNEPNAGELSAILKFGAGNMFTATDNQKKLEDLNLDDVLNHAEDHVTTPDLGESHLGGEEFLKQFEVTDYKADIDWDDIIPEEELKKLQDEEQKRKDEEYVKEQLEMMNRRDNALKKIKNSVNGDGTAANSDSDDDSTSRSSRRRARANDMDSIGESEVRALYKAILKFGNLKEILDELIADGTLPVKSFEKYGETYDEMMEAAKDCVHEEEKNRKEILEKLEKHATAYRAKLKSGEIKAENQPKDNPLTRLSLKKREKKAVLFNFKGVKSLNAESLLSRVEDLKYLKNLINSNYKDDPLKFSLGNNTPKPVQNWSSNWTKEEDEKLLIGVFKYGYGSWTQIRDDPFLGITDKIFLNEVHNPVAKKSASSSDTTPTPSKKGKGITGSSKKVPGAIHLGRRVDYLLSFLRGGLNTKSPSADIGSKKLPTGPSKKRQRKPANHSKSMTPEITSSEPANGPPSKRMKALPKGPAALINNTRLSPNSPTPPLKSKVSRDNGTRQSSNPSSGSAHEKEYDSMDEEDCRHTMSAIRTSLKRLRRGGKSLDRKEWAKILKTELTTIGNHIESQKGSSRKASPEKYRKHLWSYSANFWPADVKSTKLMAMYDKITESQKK

| SMILES | Percent Effect [1] [%] | Percent Effect [2] [%] | Percent Effect [3] [%] | Percent Effect [4] [%] | Percent Effect (Trypanosoma cruzi) [%] | Percent Effect [5] [%] | Percent Effect [6] [%] | Percent Effect (Homo sapiens) [%] | Percent Effect [7] [%] | Percent Effect [8] [%] | Percent Effect [9] [%] |
| --- | --- | --- | --- | --- | --- | --- | --- | --- | --- | --- | --- |
| COc1ccc2c(c1)CN(Cc1nc3ccsc3c(=O)[nH]1)CC2 | -2.79 | -5.06 | -0.628 | 14.2 | -1.79 | 1.9 | 2.05 | 24.5 | 3.45 | 1.27 | 21.3 |
| O=C(Cc1noc2ccccc12)N1CCCC1c1noc(C2CC2)n1 (configuration not stated) | 0.239 | -2.7 | -6.79 | 3.85 | -4.62 | 0 | 7.39 | 86.2 | 2.46 | -6.17 | 5.86 |
| C=Cc1ccc(C(=O)N2CCCC(Nc3ccc(F)cc3)C2)cc1 (configuration not stated) | -3.33 | 8.11 | 2.02 | 27.7 | 7.72 | 0.952 | 3.97 | 2.82 | 2.65 | 19.5 | -11.2 |
| O=C(NCCCn1ccnc1)N1CCCC1c1ccncc1 (configuration not stated) | -1.66 | -2.67 | -1.97 | -2.62 | -5.36 | 1.56 | -1.57 | -1.17 | -0.546 | 1.24 | 5.86 |
| CC(C)c1nc(CN2CCN(CC3CCCO3)CC2)cs1 (configuration not stated) | 1.19 | 10.4 | -7.85 | -14 | -1.47 | 6.95 | 14.8 | 17.1 | 4.76 | 9.41 | -15.6 |
| Cn1ccnc1CNC(=O)N1CCCC(Cc2nccn2C)C1 (configuration not stated) | -8.83 | -2.7 | 9.59 | -1.15 | -3.71 | -0.833 | 2.28 | -4.83 | 10.9 | 1.22 | 1.72 |
| O=S(=O)(CCNCc1ccc2c(c1)CCO2)N1CCOCC1 | -6.32 | -2.7 | -3.09 | 10.1 | -3.67 | -3.33 | 11.7 | -0.791 | -0.529 | -4.88 | -4.8 |
| Cc1nc(C)n(C2CCCN(C(=O)Cc3cccnc3)C2)n1 (configuration not stated) | -6.21 | 5.41 | 2.37 | -1.07 | 0.586 | 2.5 | 6.17 | -10.7 | 5.94 | 11 | -2.33 |
| COc1ccc(CCC(=O)Nc2cccnc2N2CCCC2)cc1Br | -6.14 | 8.11 | -7.1 | 0.341 | -5.57 | 2.81 | 3.42 | 13.8 | 5.42 | 6.17 | -2.84 |
| COc1cccc(CNC(CN2CCN(C)CC2)c2ccccc2)c1 (configuration not stated) | -5.66 | 5.41 | -4.3 | -1.53 | -6.75 | 1.74 | 9.19 | 11.2 | 1.07 | 3.7 | -3.35 |
| COc1ccc(Cc2cccc(C3CCN(C)CC3)n2)cc1 | -2.99 | -55.4 | 8.96 | 9.53 | -0.395 | -1.62 | 6.55 | 2.93 | 5.38 | 1.3 | 1.29 |
| Cn1cnc2c1C(COCC1CC1)CN(Cc1ccc3c(c1)OCO3)C2 (configuration not stated) | -5.21 | -2.7 | 15 | -2.11 | -0.977 | -3.75 | 0.0845 | 12.3 | 2.97 | -1.22 | -2.11 |
| CN(C)S(=O)(=O)c1ccc(CN2CCCC2c2ccc[nH]2)o1 (configuration not stated) | -6.1 | -13.2 | -1.76 | -2.17 | -2.52 | -0.719 | -2.79 | -1.99 | 4.43 | -6.17 | 5.79 |
| CN(C)C(=O)N1CCN(Cc2noc(Cc3ccccc3)n2)CC1 | -2.44 | 0 | -1.46 | 6.32 | -0.661 | -2.28 | -0.409 | -0.594 | 2.46 | -3.8 | -2.99 |
| Cc1cc(CNC(=O)N2CCCN(Cc3ccccc3)CC2)no1 | -3.91 | 12.7 | -1.73 | 0.846 | -5.38 | -2.66 | 10.7 | 18.1 | 2.46 | 11.4 | -4.24 |
| Cc1cc(CC(=O)NCc2ccnc(OCC(F)(F)F)c2)no1 | -9.52 | -5.26 | 3.73 | -4.53 | -6.2 | -0.766 | 2.84 | 30.8 | 0.49 | 0 | -5.08 |
| O=C(Nc1ccccc1)c1nn(C2CCS(=O)(=O)C2)c2c1CCCC2 (configuration not stated) | -4.15 | 5.26 | 5.68 | 0.438 | -1.07 | -2.37 | 10.3 | 8.39 | 1.06 | 10.4 | -4.11 |
| CCc1nc(CN2CCCC(NCc3nc4cccnc4[nH]3)C2)no1 (configuration not stated) | -0.119 | 20.2 | -9.6 | -10.5 | 2.36 | 0 | 5.98 | 11.5 | 10.3 | 16.5 | -8.46 |
| Cn1ccc(NC(=O)Cc2cccc(F)c2)n1 | -2.82 | 5.41 | 2.46 | -6.52 | 3.71 | -3.33 | 12.3 | 15 | 12.9 | 13.4 | 113 |
| COc1cccc(OCC2CCCN(C3CCN(C(C)=O)CC3)C2)c1 (configuration not stated) | -0.921 | 5.41 | 0.304 | -4.78 | -3.67 | 1.43 | 18.4 | -5.82 | 4.76 | 12.2 | -2.6 |
| CCOc1ncccc1NC(=O)N1CCN(c2cccc(C)c2C)CC1 | -0.972 | 10.8 | 2.83 | -3.7 | -10.1 | 5.36 | 4.49 | 15.3 | 3.96 | 13.4 | 1.36 |
| CC(C(=O)NCCOc1cccc(Cl)c1)n1cncn1 (configuration not stated) | -1.19 | 17.7 | -0.802 | -7.8 | 2.55 | 3.42 | 7.94 | -10.4 | -2.46 | 13.9 | -5.29 |
